Here are results for 38 molecules from PubChem BioAssay.

A short description of test [1]: blood-stage malaria parasite viability loss – strain 3D7, DAPI fluorescence, 100 nL, primary screen (AID 1184).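 Also: parasites grown inside human red blood cells in medium with human serum.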 Particulars: P. falciparum 3D7 growth, 3 d, higher = more signal.
The target of test [2] is Homeobox protein Hox-A13 (Mus musculus) (UniProt Q62424). In words: disruptors of Hoxa13 oligonucleotide interaction – biochemical, fluorescence polarization, labeled oligonucleotide, primary screen (AID 1185). Particulars: Hoxa13:DNA binding, 15 min, higher = more signal, called active from +8 up or from −8 down. (In general: Fluorescence polarisation rises when a labelled molecule tumbles more slowly, as on binding a larger partner.)

The nature of test [3]: blockers of DNA damage checkpoint Chk1 activation – imaging, HeLa, hydroxyurea, phospho-Chk1 antibody, percent positive cells, primary screen (AID 1186). The settings on record: hydroxyurea-induced phospho-Chk1 immunofluorescence imaging, higher = more signal.
Test [4] is described as follows: blockers of DNA damage checkpoint Chk1 activation – imaging, HeLa, hydroxyurea, phospho-Chk1 nuclear intensity, primary screen (AID 1187). Also: test concentration not given here. The settings on record: hydroxyurea-induced phospho-Chk1 immunofluorescence imaging, higher = more signal.

Molecules are shown by their SMILES. Calls of active or inactive are those of the source. Unless noted, no rule for the calls is given here.

Homeobox protein Hox-A13 (Mus musculus), sequence (Q62424 whole entry, looked up): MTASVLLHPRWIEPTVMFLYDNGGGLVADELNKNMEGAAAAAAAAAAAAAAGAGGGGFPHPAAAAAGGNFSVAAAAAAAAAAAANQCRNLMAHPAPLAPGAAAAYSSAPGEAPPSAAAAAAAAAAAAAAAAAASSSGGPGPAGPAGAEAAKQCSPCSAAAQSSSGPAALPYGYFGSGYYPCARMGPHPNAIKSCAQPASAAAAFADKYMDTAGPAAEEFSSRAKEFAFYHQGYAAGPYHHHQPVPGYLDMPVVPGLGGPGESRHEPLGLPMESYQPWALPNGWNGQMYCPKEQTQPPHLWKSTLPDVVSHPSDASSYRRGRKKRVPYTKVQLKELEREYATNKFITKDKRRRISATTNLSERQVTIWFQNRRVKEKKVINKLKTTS

With `O=C(O)[C@H]1C[C@H]2C(=O)N[C@@H](Cc3ccccc3)C(=O)N2[C@H]1c1ccc(O)cc1`, the z-score was -0.453 in test [1], -2.68 (inactive) in test [2], -0.119 (inactive) in test [3] and -0.18 (inactive) in test [4].
For `COCCOC(=O)N1C(=O)[C@@]2(c3cc(C#CC4(O)CCCCCC4)ccc31)[C@H](c1ccccc1OCCO)N1[C@H](c3ccccc3)[C@H](c3ccccc3)OC(=O)[C@H]1[C@@H]2C(=O)Nc1nc2ccccc2s1` the same measures were -1.67, 4.08 (inactive), -0.201 (inactive) and -0.38 (inactive).
For `Cc1ccc(S[C@]2(C(=O)NCCN3CCOCC3)CC(=O)N(Cc3cc(C(F)(F)F)cc(C(F)(F)F)c3)[C@@H]2c2ccc(CO)cc2)cc1` the same measures were -0.578, -1.78 (inactive), -0.999 (inactive) and -2.03 (inactive).
In the case of `COC(=O)C(CC#Cc1ccc2c(c1)[C@]1(C(=O)N2)[C@H](C(N)=O)[C@H]2C(=O)O[C@H](c3ccccc3)[C@H](c3ccccc3)N2[C@@H]1c1ccc(O)cc1)C(=O)OC`, the z-score in test [1] was -0.91; in test [2] it was -3.34 (inactive); in test [3], 0.16 (inactive); in test [4], 0.819 (inactive).
Taken in the same sequence, the figures for `CC(CO)N1C(=O)[C@@H]2C3C(=O)OCCC/C=C\[C@H]3OC23C=CCN(Cc2ccccc2)C(=O)[C@@H]13` (some centres not stated) were -0.518, -5.46 (inactive), -0.6 (inactive) and -0.674 (inactive).
Regarding `C=CCNC(=O)[C@H]1[C@@H]2C(=O)O[C@@H](c3ccccc3)[C@@H](c3ccccc3)N2[C@@H](c2ccccc2OCCO)[C@]12C(=O)N(C(=O)OCCOC)c1ccc(C#CCCO)cc12`, the z-score is -2.16 in test [1], -1.2 (inactive) in test [2], 0.051 (inactive) in test [3] and -0.0745 (inactive) in test [4].
Take `CC(C)(C)OC(=O)CC[C@@]12N=C(c3ccc(OCCCO)cc3)O[C@@H]1c1ccccc1CN(Cc1ccccc1)C2=O`: the z-score in test [1] is -2.3; in test [2] it was -1.33 (inactive); in test [3], -0.543 (inactive); in test [4], 0.0228 (inactive).
Taken in the same sequence, the figures for `COCCOC(=O)N1C(=O)[C@@]2(c3cc(C#CC4(O)CCCCCC4)ccc31)[C@H](c1ccc(O)cc1)N1[C@H](c3ccccc3)[C@H](c3ccccc3)OC(=O)[C@H]1[C@@H]2C(N)=O` were -0.5, -2.38 (inactive), 0.178 (inactive) and 0.0653 (inactive).
Taken in the same sequence, the figures for `O=C1N(CCS(=O)(=O)c2ccccc2)Cc2ccccc2[C@@H]2OC(c3ccc(OCCCO)cc3)=N[C@]12Cc1ccccc1` were -2.19, 2.39 (inactive), -0.354 (inactive) and 0.111 (inactive).
Taken in the same sequence, the figures for `COc1ccc([Si](C)(C)[C@@H]2[C@@H](CCn3cc(CCO)nn3)O[C@]3(C(=O)N(Cc4ccc(N5C(=O)c6cccc7cccc5c67)cc4)c4ccccc43)[C@H]2C)cc1` were -2.41, -1.56 (inactive), -1.02 (inactive) and -0.956 (inactive).
For the molecule `CO[C@H]1O[C@H](CO)[C@@H](OC(=O)Nc2ccccc2)[C@H](OC(=O)Nc2ccccc2-c2ccccc2)[C@H]1OC(=O)Nc1ccccc1-c1ccccc1`, the z-score is -1.81 in test [1], -3.12 (inactive) in test [2], -0.796 (inactive) in test [3] and -0.793 (inactive) in test [4].
Regarding `O=C(NCc1ccccc1)[C@@H]1c2ccccc2C(=O)N(Cc2ccccc2Cl)[C@H]1c1ccc(CO)cc1`, the z-score in test [1] is 0.187; in test [2], -0.497 (inactive); in test [3], -0.0434 (inactive); in test [4] it was 0.206 (inactive).
On to `COc1ccc(C#Cc2ccc3c(c2)[C@]2(C(=O)N3)[C@H](c3ccc(O)cc3)N3[C@H](c4ccccc4)[C@H](c4ccccc4)OC(=O)[C@H]3[C@@H]2C(N)=O)cc1`, for which the z-score was -1.17 in test [1], -0.123 (inactive) in test [2], 0.186 (inactive) in test [3] and 0.381 (inactive) in test [4].
For `CN(C)CCCC[C@@H]1NC(=O)[C@@H]2C[C@H](C(=O)NCCCCCNC(=O)CS)[C@H](c3cccc(OCCO)c3)N2C1=O` the same measures were -1.46, -1.12 (inactive), 0.27 (inactive) and 0.302 (inactive).
In the case of `C[N+](C)(C)CCCCNC(=O)[C@@H]1C[C@@H]2C(=O)NCC(=O)N2[C@@H]1c1cccc(OCCO)c1`, the z-score in test [1] is -0.664; in test [2], -1.4 (inactive); in test [3], 0.469 (inactive); in test [4], 1.31 (inactive).
For `CCOC(=O)C[C@H]1[C@H](OC(=O)c2ccc(-c3ccccc3)cc2)[C@@H](NC(=O)c2ccccc2)c2cc(OCCCO)ccc2N1C(=O)c1ccccc1`, the z-score in test [1] was -1.21; in test [2], -0.959 (inactive); in test [3], -1.04 (inactive); in test [4], -0.361 (inactive).
Taken in the same sequence, the figures for `CC(C)(C)OC(=O)CC[C@@]12N=C(c3ccc(OCCCO)cc3)O[C@@H]1c1ccccc1N(Cc1ccccc1)C2=O` were -2.19, -1.44 (inactive), -0.501 (inactive) and -0.284 (inactive).
For `COc1ccc([Si](C)(C)[C@H]2[C@H](CC(=O)N(CCO)Cc3ccccc3)O[C@@]3(C(=O)N(Cc4cccc(N5C(=O)COc6ccccc65)c4)c4ccccc43)[C@@H]2C)cc1`, the z-score is -2.28 in test [1], -1.15 (inactive) in test [2], -0.567 (inactive) in test [3] and 0.722 (inactive) in test [4].
As to `O=C(NCC(F)(F)F)[C@@H]1c2ccccc2C(=O)N(C2Cc3ccccc3C2)[C@H]1c1ccc(CO)cc1`, the z-score was 0.824 in test [1], -1.6 (inactive) in test [2], -0.606 (inactive) in test [3] and -0.842 (inactive) in test [4].
In the case of `C=CCC1(CC=C)C[C@H]2CO[C@H](c3ccc(OC)cc3)N2C1=O`, the z-score in test [1] is -0.682; in test [2] it was -0.41 (inactive); in test [3], -0.063 (inactive); in test [4] it was 0.989 (inactive).
Taken in the same sequence, the figures for `O=C1c2ccccc2[C@@]2(Cc3ccccc3N(CC(F)(F)F)C2=O)[C@H](c2ccc(CO)cc2)N1Cc1ccccc1C(F)(F)F` were 0.226, -0.0255 (inactive), -0.563 (inactive) and -0.816 (inactive).
Taken in the same sequence, the figures for `O=C1c2ccccc2C(=O)c2cc([C@H]3Oc4ccccc4S(=O)(=O)N4CCC[C@@H]34)ccc21` were -1.27, -3.19 (inactive), -0.4 (inactive) and -0.252 (inactive).
In the case of `CCOC(=O)C[C@H]1[C@H](OC(=O)c2ccc(-c3ccccc3)cc2)[C@@H](NC(=O)C2CCCCC2)c2cc(OCCCO)ccc2N1C(=O)c1ccc2ccccc2n1`, the z-score in test [1] is -0.915; in test [2], -0.844 (inactive); in test [3] it was -0.807 (inactive); in test [4], -0.479 (inactive).
For `C=CCNC(=O)[C@@H]1[C@H]2C(=O)O[C@H](c3ccccc3)[C@H](c3ccccc3)N2[C@H](c2ccc(O)cc2)[C@@]12C(=O)Nc1ccccc12` the same measures were -1.73, -3.58 (inactive), 0.21 (inactive) and 0.399 (inactive).
On to `C=C[C@H](OC)[C@@H](OC(=O)Nc1ccc(OC)cc1)c1ccc(OC)c(O)c1`, for which the z-score in test [1] was -0.294; in test [2] it was -2.75 (inactive); in test [3], 0.0254 (inactive); in test [4] it was 0.471 (inactive).
Taken in the same sequence, the figures for `C=CCNC(=O)[C@@H]1[C@H]2C(=O)O[C@H](c3ccccc3)[C@H](c3ccccc3)N2[C@H](c2ccc(O)cc2)[C@@]12C(=O)Nc1ccc(C#Cc3ccc(OC)cc3)cc12` were -0.107, 0.296 (inactive), -0.357 (inactive) and -0.426 (inactive).
Taken in the same sequence, the figures for `COCCCNC(=O)[C@@]1(C)c2ccccc2C(=O)N(Cc2cc(F)cc(C(F)(F)F)c2)[C@H]1c1ccc(CO)cc1` were -0.753, -2.01 (inactive), -0.1 (inactive) and 0.802 (inactive).
Taken in the same sequence, the figures for `C=CCC(OC(C)=O)[C@@H]1[C@@H](N(Cc2ccc(-c3cccc(C(F)(F)F)c3)o2)C(=O)c2ccc(-c3ccccc3)cc2)c2cc(OCCCO)ccc2N1C(=O)Cc1ccc(OC)cc1` (some centres not stated) were -0.809, -0.497 (inactive), -0.138 (inactive) and -0.0148 (inactive).
Consider `COCCOC(=O)N1C(=O)[C@@]2(c3cc(C#CC4(O)CCCCCC4)ccc31)[C@H](C(=O)NC[C@H](O)c1ccccc1)[C@H]1C(=O)O[C@H](c3ccccc3)[C@H](c3ccccc3)N1[C@@H]2c1ccccc1OCCO`, for which the z-score in test [1] was -2.11; in test [2] it was -0.371 (inactive); in test [3] it was 0.462 (inactive); in test [4] it was 0.992 (inactive).
For `COC(=O)c1c(CC[C@@H](CO)NC(=O)Nc2ccc(OC)cc2)oc(C(=O)Cc2ccccc2)c1C(=O)OC`, the z-score in test [1] is -0.83; in test [2], -4.5 (inactive); in test [3], 0.0211 (inactive); in test [4] it was 0.406 (inactive).
For `O=C(NC1CC1)[C@@H]1c2ccccc2C(=O)N(Cc2ccccc2C(F)(F)F)[C@H]1c1ccc(CO)cc1` the same measures were -0.358, -1.7 (inactive), -0.14 (inactive) and 0.177 (inactive).
For `COc1ccc([Si](C)(C)[C@@H]2[C@@H](CCn3cc([C@H](O)c4ccccc4)nn3)O[C@]3(C(=O)N(C)c4c(Br)cc(C)cc43)[C@H]2C)cc1` the same measures were -1.22, -3.19 (inactive), -0.973 (inactive) and -0.208 (inactive).
For `O=C1O[C@@H](c2ccccc2)[C@@H](c2ccccc2)N2[C@@H](c3ccc(OCCO)cc3)[C@]3(C(=O)Nc4ccc(C#CC5(O)CCCCCC5)cc43)[C@@H](C(=O)NC[C@H](O)c3ccccc3)[C@H]12`, the z-score in test [1] is -2.21; in test [2], -1.22 (inactive); in test [3] it was 0.0477 (inactive); in test [4], 0.343 (inactive).
For `COc1ccc(/C=C/C(=O)c2cccc(OCC(=O)OC(C)(C)C)c2)cc1` the same measures were -0.732, -3.31 (inactive), -0.0499 (inactive) and 0.373 (inactive).
Turning to `CC(C)C[C@@H]1NC(=O)[C@H]2C[C@@H](C(=O)NCCCC[N+](C)(C)C)[C@@H](c3cccc(OCCO)c3)N2C1=O`, the z-score in test [1] was 1; in test [2] it was -2.24 (inactive); in test [3], 0.656 (inactive); in test [4], 0.824 (inactive).
For `C=CCC(OC(C)=O)[C@@H]1[C@@H](N(Cc2ccc(-c3ccccc3)cc2)C(=O)c2ccc(-c3ccccc3)cc2)c2cc(OCCCO)ccc2N1C(=O)c1ccc(-c2ccccc2)cc1` (some centres not stated) the same measures were -0.883, -0.513 (inactive), -0.293 (inactive) and 0.122 (inactive).
In the case of `C=CC[C@]1(C(=O)N(C)C)N=C(c2ccc(OCCCO)cc2)O[C@H]1c1ccccc1CN=[N+]=[N-]`, the z-score in test [1] is -2.49; in test [2], -4.33 (inactive); in test [3], -0.0783 (inactive); in test [4], 0.347 (inactive).
With `CC(C)(C)OC(=O)CC[C@]1(C(=O)NCc2ccccc2)COC(c2ccc(OCCCO)cc2)=N1`, the z-score is -0.561 in test [1], -5.02 (inactive) in test [2], 0.0879 (inactive) in test [3] and 0.166 (inactive) in test [4].
